Experimental data published in PubChem BioAssay (NCATS).

Assay: Cell Proliferation Assay against the HBL1 Cell Line (AID 651646);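 also: cells exposed to compound for 48 h before reading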
Conditions: HBL1 DLBCL cells; at 46.1 µM (top of the series)
Method in brief: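 HBL1 ABC DLBCL cells, 500/well in RPMI with 5% FBS, treated for 48 h at 37C. Viability read by CellTiter-Glo luminescence, normalized to DMSO as 100% and 9.2 uM bortezomib as 0%.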

Point of comparison: `Cc1ccc(NC(=O)c2ccc(CN3CCN(C)CC3)cc2)cc1Nc1nc(-c2cccnc2)cs1`, viability, percent of control 11%. Against it:
- CCC=CC[C@H]1C(=O)CC[C@@H]1CC(=O)OC — higher, 109%
- CN(C)CCN(C)C(=O)c1ccc(NC(=O)Nc2ccc(-c3nc(N4CCOCC4)c4ccn(CC(F)(F)F)c4n3)cc2)cc1 — lower, 1.25%
- Cn1cc(-c2ccc3nnc(Sc4ccc5ncccc5c4)n3n2)cn1 — higher, 119%
- O=C1C(CCC(O)c2ccc(F)cc2)C(c2ccc(O)cc2)N1c1ccc(F)cc1 (stereo not drawn) — higher, 68%
- CCC(=O)N1CCN(c2ccc(-n3c(=O)ccc4cnc5ccc(-c6cnc7ccccc7c6)cc5c43)cc2C(F)(F)F)CC1 — lower, 4.82%
- CC(C)C[C@@H](C(=O)N[C@H](C(=O)OC1CCCC1)c1ccccc1)[C@H](O)C(=O)NO — lower, 6.68%
- CCCCCCCCCCCCCC(=O)N[C@H](CO)[C@H](O)c1ccc([N+](=O)[O-])cc1 — higher, 21.7%
- O=C(O)c1ccc(O)c2ncc(N3CCOCC3)cc12 — higher, 74%
- CC(O)=C(C#N)C(=O)Nc1ccc(C(F)(F)F)cc1 — higher, 56.6%
- NC(=O)c1ccc(N(C(N)=O)c2c(F)cccc2F)nc1-c1ccc(F)cc1F — higher, 110%
- COc1cc2c(cc1OC)CC(=O)N(CCCN(C)C[C@H]1Cc3cc(OC)c(OC)cc31)CC2 — higher, 122%
- COc1nc(C)cnc1NS(=O)(=O)c1cccnc1-c1ccc(-c2nnco2)cc1 — higher, 92.3%
- CCCCOCCOc1nc(-c2ccc(C(=O)O)c(F)c2)sc1C — higher, 84.4%
- COc1c(C)cnc(Cn2cnc3c(Cl)nc(N)nc32)c1C — higher, 59.9%
- Cc1nn(Cc2ccccc2Cl)c(C)c1CN(C)CC(O)COc1ccc(Cl)cc1 (stereo not drawn) — lower, 2.62%
- CN1C(=O)C(Cc2c[nH]c3ccccc23)NC1=S (stereo not drawn) — higher, 98.6%
- O=C(Nc1cccc(Cl)c1)Nc1ncc(CCNc2ncnc3ccsc23)s1 — lower, 2.32%
- CCCCn1c(=O)n(Cc2ccccc2F)c(=O)c2[nH]c(Cc3ccc(NC(C)=O)cc3)nc21 — lower, 4.28%
- COC(=O)Nc1ccc(-c2nc(N3CCOCC3)c3cnn(C4CCN(C(=O)OC)CC4)c3n2)cc1 — higher, 51.1%
- Cc1cccc(Nc2nc(N[C@@H]3CCCC[C@H]3N)ncc2C(N)=O)c1 — lower, 2.69%
- CNC(=O)c1cc(Oc2ccc(NC(=O)Nc3ccc(Cl)c(C(F)(F)F)c3)c(F)c2)ccn1 — lower, 4.87%
- OCCn1cc(-c2ccc3c(c2)CCC3=NO)c(-c2ccncc2)n1 — higher, 133%
